Shown are actives, neighbours in structure and some others; about 2.2% of the full set was active somewhere.
CHRM4 PAM: human M4 muscarinic receptor positive allosteric modulators, primary screen, CHO-K1 cells, Fluo-8 calcium fluorescence. Muscarinic acetylcholine receptor M4 (Homo sapiens), P08173. CHO-K1 hM4/Gqi5, ACh EC20; 0% = ACh EC20, 100% = maximal ACh. activation, % at 3 µM. 360,000 tested, 0.4% active;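 active means activation above its plate's cutoff, the mean activation of sample wells plus 3 SD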
Target sequence (P08173 whole entry, looked up): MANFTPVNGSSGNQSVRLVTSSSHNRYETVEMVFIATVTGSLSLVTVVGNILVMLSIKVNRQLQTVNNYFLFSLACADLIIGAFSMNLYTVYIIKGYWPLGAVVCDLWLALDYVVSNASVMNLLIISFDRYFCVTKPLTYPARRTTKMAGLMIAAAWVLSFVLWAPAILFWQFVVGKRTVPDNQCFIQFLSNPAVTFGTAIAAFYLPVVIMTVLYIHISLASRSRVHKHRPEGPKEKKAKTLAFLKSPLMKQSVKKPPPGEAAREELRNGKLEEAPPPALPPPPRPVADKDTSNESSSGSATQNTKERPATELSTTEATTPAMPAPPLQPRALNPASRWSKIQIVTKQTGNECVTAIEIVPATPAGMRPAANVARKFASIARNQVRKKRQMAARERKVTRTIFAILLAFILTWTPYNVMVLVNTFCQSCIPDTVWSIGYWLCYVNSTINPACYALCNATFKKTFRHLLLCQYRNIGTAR
CHRM1 agonist: human M1 muscarinic receptor agonists, primary screen, Fluo-8 calcium fluorescence, CHO-K1 cells, HTS; Muscarinic acetylcholine receptor M1 (Homo sapiens), P11229; CHO-K1 hM1, agonist mode; 0% DMSO, 100% acetylcholine EC100; activation, % at 3 µM; 360,000 tested, 0.33% active; AID 588814, 2011;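 active means activation above the run's mean compound activation plus 3 SD, cut at about 16% in these data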;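 further: peak over basal fluorescence ratio within a 140 s kinetic read after compound addition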
CHRM1 PAM: human M1 muscarinic receptor positive allosteric modulators, primary screen, CHO-K1 cells, Fluo-8 calcium fluorescence, 1536-well; Muscarinic acetylcholine receptor M1 (Homo sapiens), P11229; CHO-K1 hM1, ACh EC20; 0% = ACh EC20, 100% = maximal ACh; AID 588819, 2011; activation, % at 3 µM; 360,000 tested, 0.088% active; in the data active means activation above about 19%, passing the limit was not always enough
CHRM1 antagonist: human M1 muscarinic receptor antagonists, primary screen, CHO-K1 cells, Fluo-8 calcium fluorescence, 1536-well. Muscarinic acetylcholine receptor M1 (Homo sapiens), P11229. CHO-K1 hM1, ACh EC80 antagonist. inhibition, % at 3 µM. 360,000 tested, 1.3% active. AID 588852, 2011;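 active means percent inhibition above its own plate's cutoff, namely the mean of that plate's compound wells plus 3 SD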;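 further: peak over basal fluorescence ratio during 140 s after agonist addition; 0% = ACh EC80 plus DMSO and 100% = DMSO alone without agonist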
M4 antag: human M4 muscarinic receptor antagonists, primary screen, CHO cells, Fluo-8 calcium fluorescence. Muscarinic acetylcholine receptor M4 (Homo sapiens), P08173. CHO-hM4 cells, ACh EC80. inhibition, % at 3 µM. 360,000 tested, 0.73% active;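 active means inhibition above its plate's cutoff, the mean inhibition of sample wells plus 3 SD, cut at about 27% in these data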;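 further: 0% = acetylcholine EC80 with DMSO and 100% = DMSO without agonist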
M4 ag: human M4 muscarinic receptor agonists, primary screen, CHO-K1 cells, Fluo-8 calcium fluorescence. activation, % at 3 µM. CHO-K1 hM4/Gqi5; vehicle 0%, full acetylcholine response 100%. AID 624127, 2012. 360,000 tested, 0.14% active. Muscarinic acetylcholine receptor M4 (Homo sapiens), P08173;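 active means activation above the run mean over all test wells plus 3 SD, cut at about 32% in these data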;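 further: peak over basal fluorescence ratio per well then scaled between controls; 0% = DMSO wells and 100% = acetylcholine at EC100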
Numbers without * were called inactive.

For O=C(NCc1ccc(Cl)cc1Cl)Nc1nc([C@@H]2O[C@H](CO)[C@@H](O)[C@H](O)[C@H]2O)cs1 the results were CHRM4 PAM 10.3, CHRM1 agonist -3.6, CHRM1 PAM 10.7, CHRM1 antagonist -19.2, M4 antag -13.0 and M4 ag 0.2.
Screening CCNc1nc(NC(C)(C)C)nc(N(C#N)CC)n1 returned CHRM4 PAM -32.5, CHRM1 agonist -6.2, CHRM1 PAM 18.0, CHRM1 antagonist -4.0, M4 antag 61.1* and M4 ag -0.4.
Screening CCN(CC(=O)NCc1cccs1)C(=O)c1ccc(-c2ccc(F)cc2)o1 returned CHRM4 PAM 5.7, CHRM1 agonist -4.8, CHRM1 PAM 8.2, CHRM1 antagonist -4.4, M4 antag 1.4 and M4 ag 5.2.
`COc1ccc(NC(=O)CN(C)C(=O)c2cccc(S(=O)(=O)N3CCN(Cc4ccccc4)CC3)c2)cc1` gave CHRM4 PAM -1.4, CHRM1 agonist -1.2, CHRM1 PAM 6.7, CHRM1 antagonist -7.2, M4 antag 7.4 and M4 ag 7.8.
`CCCCNc1c(-c2cccc(-c3cc(C(C)=O)cs3)c2)nc2ccc(C)cn12` gave CHRM4 PAM -11.4, CHRM1 agonist -6.1, CHRM1 PAM -18.4, CHRM1 antagonist 37.0*, M4 antag 26.4 and M4 ag 20.8.
`Cc1ccc(Nc2cc(C)nc3ccc(C)cc23)cc1` gave CHRM4 PAM -3.8, CHRM1 agonist -8.2, CHRM1 PAM 0.2, CHRM1 antagonist -9.0, M4 antag -1.8 and M4 ag 0.2.
`CC(CN1CCCCC1)OC(=O)C(C)(c1ccccc1)c1ccccc1` (stereo not given) gave CHRM4 PAM -17.8, CHRM1 agonist -4.0, CHRM1 PAM -20.7, CHRM1 antagonist 88.7*, M4 antag 20.0 and M4 ag -0.8.
For CCOC(=O)c1cnn(-c2ccc(C(F)(F)F)cn2)c1N the results were CHRM4 PAM -2.6, CHRM1 agonist -5.3, CHRM1 PAM 7.2, CHRM1 antagonist -9.8, M4 antag 7.8 and M4 ag 1.6.
`COc1ccc(F)c(CN(C)CC2CCCN(CCc3ccc(F)cc3)C2)c1` (stereo not given) gave CHRM4 PAM -14.1, CHRM1 agonist -8.3, CHRM1 PAM -24.7, CHRM1 antagonist 33.1*, M4 antag 14.2 and M4 ag 0.9.
`O=C(Nc1cc(S(=O)(=O)N2CCOCC2)ccc1Cl)C1CCC1` gave CHRM4 PAM 2.2, CHRM1 agonist -2.5, CHRM1 PAM -8.4, CHRM1 antagonist 27.2*, M4 antag -10.1 and M4 ag 0.4.
C[C@H](CO)N1C[C@H](C)[C@@H](CN(C)S(=O)(=O)c2cccs2)Oc2c(NC(=O)Nc3ccc4c(c3)OCO4)cccc2C1=O was read as CHRM4 PAM 2.9, CHRM1 agonist -6.6, CHRM1 PAM -2.6, CHRM1 antagonist -2.4, M4 antag -8.5 and M4 ag 11.1.
For CC(=O)NC(=S)Nc1cccc2ccc(C)nc12 the results were CHRM4 PAM 2.2, CHRM1 agonist -5.7, CHRM1 PAM 6.2, CHRM1 antagonist -3.2, M4 antag -1.2 and M4 ag 1.5.
For CC[N+](CC)(CC)CCOc1ccc(/C=C/c2ccccc2)cc1 the results were CHRM4 PAM -14.3, CHRM1 agonist -7.1, CHRM1 PAM -26.7, CHRM1 antagonist 94.7*, M4 antag 27.4* and M4 ag 1.0.
Screening CN1CCN(c2ncnc3c2[nH]c2ccc(F)cc23)CC1 returned CHRM4 PAM -5.0, CHRM1 agonist -4.3, CHRM1 PAM 1.4, CHRM1 antagonist -2.8, M4 antag 1.8 and M4 ag 1.0.
Screening CSc1ccc(/C=N/NC(=O)CN2CCN(Cc3ccc(C)cc3)CC2)cc1 returned CHRM4 PAM -18.5, CHRM1 agonist -7.0, CHRM1 PAM -6.6, CHRM1 antagonist 12.7, M4 antag 42.2* and M4 ag 0.6.
Cc1ccc2cc(CN(Cc3cccs3)Cc3nnnn3CC3CCCO3)c(=O)[nH]c2c1C (stereo not given) was read as CHRM4 PAM 9.2, CHRM1 agonist -5.2, CHRM1 PAM -0.5, CHRM1 antagonist -0.2, M4 antag -4.0 and M4 ag 2.0.
CC(C)(C)OC(=O)NCCCCCc1nnc(SCC(=O)Nc2cccc(Cl)c2)o1 was read as CHRM4 PAM -19.1, CHRM1 agonist 3.5, CHRM1 PAM -13.1, CHRM1 antagonist 36.2*, M4 antag 21.5 and M4 ag 18.0.
`Cc1ccc(C(=O)NC2CC3CCCC(C2)N3C(=S)NCc2ccco2)cc1` (stereo not given) gave CHRM4 PAM 21.4*, CHRM1 agonist -5.4, CHRM1 PAM 9.9, CHRM1 antagonist -3.8, M4 antag -14.3 and M4 ag 1.2.
COc1ccccc1C1(O)C(=O)Nc2ccccc21 (stereo not given) was read as CHRM4 PAM 14.6*, CHRM1 agonist -3.4, CHRM1 PAM 5.2, CHRM1 antagonist -13.2, M4 antag -12.8 and M4 ag 2.4.
For CN(C)S(=O)(=O)c1cccc(C(=O)Nc2ccc(S(=O)(=O)N3CCCC3)cc2)c1 the results were CHRM4 PAM -15.5, CHRM1 agonist -5.1, CHRM1 PAM -13.2, CHRM1 antagonist 17.8, M4 antag 12.1 and M4 ag 1.6.
For CCOC(=O)c1ccccc1NC(=O)COC(=O)CSc1ccccc1 the results were CHRM4 PAM 21.2*, CHRM1 agonist 2.3, CHRM1 PAM 13.0, CHRM1 antagonist -16.4, M4 antag -3.5 and M4 ag 0.5.
For COc1ccc(NC(=O)c2cc(-c3ccc(F)cc3OC(C)C)n[nH]2)cn1 the results were CHRM4 PAM -5.9, CHRM1 agonist -3.5, CHRM1 PAM -4.7, CHRM1 antagonist 8.0, M4 antag 0.5 and M4 ag 10.5.
CC1(C)CC(=O)C2=C(C1)Nc1ccccc1[S@]2=O was read as CHRM4 PAM -17.1, CHRM1 agonist -0.6, CHRM1 PAM -1.7, CHRM1 antagonist 3.3, M4 antag -6.5 and M4 ag 10.0.

Source: PubChem BioAssay (The Scripps Research Institute Molecular Screening Center)
